Most compounds without a hit are left out; they make up all but 8.2% or so of the library.
KB-V1 MDR tox: qHTS assay for MDR1-selective chemotherapeutics: Primary screen using the drug-selected MDR subline cells KB-V1; KB-V1 MDR cells viability, CellTiter-Glo, 72 h; 400,000 compounds, 3.4% hits; Potency, µM (highest dose often 46.1 µM), usual class: cytotoxic; note: % is set by controls: 0 for no effect and ±100 for the full control effect; nearly all actives have a fitted effect of over 60% in size
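Cytotoxicity toward P-gp-expressing KB-V1 cells was determined as loss of CellTiter-Glo luminescence after 72 h at 37 degrees C. Compounds were tested in quantitative HTS format across a concentration range, with curves fitted to normalized data.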
ELG1 repair inh: qHTS screen for small molecules that inhibit ELG1-dependent DNA repair in human embryonic kidney (HEK293T) cells expressing luciferase-tagged ELG1; Potency, µM (titrated, usually from 46.1 µM), for inactives: at the top dose activity change, negative = inhibition, actives largely listed as inhibitors; HEK293T ELG1-luciferase reporter, luminescence, 16 h; DNA damage induced by 5-fluorouridine; 330,000 compounds, 2.3% hits; note: % is set by controls: 0 for no effect and ±100 for the full control effect; nearly all actives have a fitted effect of over 55% in size
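Step one: seed 2,000 cells per well. Step two: pin-transfer compound or DMSO alongside 5-fluorouridine. Step three: incubate 16 hr, 37 °C, 5% CO2. Step four: add ONE-Glo, wait 30 min, read luminescence.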
KB-3-1 cytotox: qHTS assay for MDR1-selective chemotherapeutics: Primary screen using the parental adenocarcinoma cell KB-3-1. Potency, µM (top dose mostly 46.1 µM), most hits filed as cytotoxic. AID 1347075, 2019. 400,000 compounds, 1.4% hits. KB-3-1 viability, CellTiter-Glo ATP luminescence, 72 h; note: % is set by controls: 0 for no effect and ±100 for the full control effect; nearly all actives have a fitted effect of over 60% in size
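Cells are dispensed, compounds pinned in, plates held at 37 °C for 72 h, then CellTiter-Glo is added and luminescence read after 10 minutes. Cell line: parental KB-3-1 in phenol-red-free DMEM, 10% FBS.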
SW480 rerep: A quantitative high throughput screen for small molecules that induce DNA re-replication in SW480 colon adenocarcinoma cells; SW480 DNA re-replication, Hoechst DNA content imaging, 48 h; Potency, µM (series often up to 46.1 µM), for inactives: top-dose re-replication activation, usual class: activators; 340,000 compounds, 1.8% hits; AID 624297, 2012; note: % of control where 0% means no effect; nearly all actives have a fitted effect of over 55% in size
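Image-based read-out: total Hoechst fluorescence of nuclei (405 nm excitation, 500-530 nm emission), with hits raising the fraction of high-intensity nuclei. SW480 colon cells incubated 48 hr with compounds at 37 C.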
MCF10A rerep: A quantitative high throughput screen for small molecules that induce DNA re-replication in MCF 10a normal breast cells. AID 624296, 2012. Potency, µM (highest dose often 46.1 µM), for inactives: at the top dose activity, positive = re-replication, hits mostly activators. 350,000 compounds, 2.9% hits. MCF 10A DNA re-replication, Hoechst nuclear intensity, 48 h; note: % of control where 0% means no effect; nearly all actives have a fitted effect of over 50% in size
An asterisk follows results filed as active; i = inactive; ? = inconclusive; / = not tested or not shown. Calls come from the whole dose curve; as a rule, active = well fitted curve in the direction sought with a large enough effect; inconclusive = small, poorly fitted or top-dose-only effect, or another doubt; inactive = no such curve, though single readings can be large; an effect the other way counts as inactive or inconclusive. Potency is the fitted concentration of half-maximal effect.

SMILES	KB-V1 MDR tox	ELG1 repair inh	KB-3-1 cytotox	SW480 rerep	MCF10A rerep
COc1ccc(-c2cc(C(=O)N3CCN(c4ncccn4)CC3)c3ccccc3n2)cc1OC	i	6.51µM*	i	8.2µM*	29.4%
O=C(Nc1cc(F)cc(F)c1)Nc1nnc(-c2ccncc2)s1	i	/	i	/	/
O=C(NC(=S)Nc1cccc(S(=O)(=O)NC2=NCCC2)c1)c1cc(-c2ccco2)nc2ccccc12	i	?	6.51µM*	9.2µM*	?
COCCNC(=O)Cc1c(C)c2c(cc(C)c3c(C(C)(C)C)coc32)oc1=O	?	6.4%	?	16.4µM*	5.8µM*
CCN1CCN(Cc2c(C(=O)N/N=C(\C)c3ccc(Cl)c(Cl)c3)nnn2-c2nonc2N)CC1	/	0.7%	/	/	/
O=S(=O)(NCCc1ccccc1)c1ccc(N2CCCCS2(=O)=O)cc1	i	/	i	/	/
Cc1cc(C(F)(F)F)c(C#N)c(SCC(=O)Nc2nc3ccccc3s2)n1	?	?	i	/	?
Cc1nc2ccccc2n1CCc1nc2c3ccccc3nc(=S)n2[nH]1	i	4.3%	i	-7.9%	-3.0%
CNC(=S)N/N=C(\C)c1ccc(Cl)c(Cl)c1	?	16.6%	i	-20.8%	0.4%
COc1ccc(OCCOc2ccc(N(C)S(=O)(=O)c3ccccc3)cc2)cc1	i	-2.0%	i	2.9%	10.8%
Cc1ccc(S(=O)(=O)Nc2ccccc2OC(C(=O)OC(C)(C)C)C(=O)OC(C)(C)C)cc1	?	/	i	/	/
Cc1ccnc2ccc(Br)cc12	i	/	i	/	/
COc1ccc(N2CCc3c(C)nc4c(OC)cc(OC)cc4c32)c(OC)c1	?	?	?	?	25.9µM*
CCCc1cc(-c2nc(-c3ccc(Cl)cc3)cs2)ccn1	16.4µM*	15.3%	i	-5.4%	?
COc1ccc(-n2nc3cc(C)c(NC(=O)c4ccc(-c5ccc(Cl)cc5)o4)cc3n2)cc1	?	/	i	/	/
Cc1cc2c(cc1C)C(=O)C(Br)=C(N)C2=O	i	/	i	?	?
Cc1ccccc1S(=O)(=O)N1C(c2ccc(Cl)cc2)CC=C(C(=O)O)C1c1cccc(Cl)c1 (stereo not drawn)	i	/	i	/	/
Cc1ccnc2c1ccc1c(C)ccnc12	?	2.31µM*	?	13.9%	18.7%
Cc1ccc(OCCCN2CCC(C(O)(c3ccccc3)c3ccccc3)CC2)cc1	20.6µM*	/	?	/	/
COc1ccccc1NC1=C(Cl)C(=O)N(c2ccccc2)C1=O	i	5.0%	i	10.3µM*	-3.0%
CCCCOc1ccc(-c2nnn(CC(=O)NCCc3c[nH]c4ccccc34)n2)cc1	16.4µM*	7.5%	i	-1.2%	?
Cc1nn(Cc2ccc(Cl)cc2)c(C)c1NC(=O)c1cc(-c2ccc3c(c2)OCO3)on1	i	18.4µM*	4.11µM*	?	4.61µM*
CN(CC(=O)Nc1cccc(F)c1)C(=O)c1ccc(-c2cccc(C(F)(F)F)c2)o1	?	0.291µM*	i	1.3%	27.6%
CCOc1cc(NC(=O)c2ccco2)c(OCC)cc1NC(=O)COc1ccccc1C	?	/	14.6µM*	10.2%	2.06µM*
Cc1ccc(CNC(=O)c2ccc(-c3nc(CN4CCc5ccccc54)c(C)o3)cc2)cc1	?	/	i	/	/
SMILES	KB-V1 MDR tox	ELG1 repair inh	KB-3-1 cytotox	SW480 rerep	MCF10A rerep
Cc1ccc(S(=O)(=O)C2(C(=O)N3CCCCCC3)CC2)cc1	23.1µM*	?	i	-0.4%	-0.7%
C=CCNC(=S)NNc1nc2c(c(=O)[nH]1)C1(CCCCC1)Cc1ccccc1-2	?	5.8%	i	?	23.1µM*
CCOc1ccccc1-c1cc(-c2n[nH]c(=S)n2CC)c2ccccc2n1	i	?	i	21.4%	30.5%
O=C(OCCN1C(=O)c2cccc3c(N4CCOCC4)ccc(c23)C1=O)c1cc(Cl)cc(Cl)c1	/	?	/	-2.7%	10.4%
CCc1cccc(NC(=O)C2CCCN2S(=O)(=O)c2ccc3c(c2)CC(C)N3C(C)=O)c1 (stereo not drawn)	i	?	i	2.5%	16.4%
FC(F)(F)c1cccc(-n2c(Cn3nnc4ccccc43)n[nH]c2=S)c1	i	2.3%	i	2.59µM*	-0.5%
Cc1cccc2c(C(=O)N3CCCCC3)cc(-c3ccccc3)nc12	?	?	i	?	?
COc1cccc(C(O)c2ncc(-c3cccc(C(F)(F)F)c3)[nH]2)c1 (stereo not drawn)	i	/	i	/	/
O=C(NC1CCCCC1)C(c1ccco1)N(Cc1cccs1)C(=O)Cn1nnc2ccccc21 (stereo not drawn)	5.17µM*	?	i	1.4%	-5.5%
COc1ccc(CCNC(=O)c2cc3c(=O)n4ccccc4nc3n(CCCN3CCOCC3)c2=N)cc1	i	10.3%	i	8.2µM*	?
O=C(NCC1CCN(c2ccc(S(=O)(=O)N3CCOCC3)cc2)CC1)c1ccc(Cl)cc1	i	20.6µM*	i	-2.2%	6.3%
Cc1nc(NC(=O)/C=C/c2ccco2)sc1C	?	?	4.11µM*	8.2µM*	?
O=C(Nc1ccccc1Br)c1ccccc1-c1ccccc1	?	-11.1%	7.31µM*	15.8µM*	13µM*
Cc1ccc(CCNC(=O)CSCc2nc(-c3ccc(C)cc3)oc2C)cc1	i	/	i	/	/
Cc1noc(C)c1CSc1nnc2n(-c3ccccc3)c(=O)c3ccccc3n12	i	/	i	3.5%	-3.1%
Cn1cnc([N+](=O)[O-])c1S(=O)(=O)Oc1ccc(Cl)cc1	?	/	?	5.8µM*	6.51µM*
COc1ccc2nc(NC(=O)CN(c3ccc(C)cc3)S(=O)(=O)c3c(C)nn(C)c3C)sc2c1	?	23.1µM*	i	?	6.9%
CCc1cccc(CC)c1NC(=S)NCCc1c(C)[nH]c2ccc(C)cc12	5.8µM*	?	6.51µM*	14.6µM*	?
Cc1ccc(C)c(N2CCN(C(=O)CCc3nc(-c4ccc(F)cc4)no3)CC2)c1	i	18.2%	i	-2.1%	?
COc1ccc2c(c1)O[C@H](c1ccc3c(c1)OCO3)[C@@H](OC(=O)N[C@H]1CCCc3ccccc31)C2=O	i	2.7%	i	5.3%	1.5%
Cc1ccc(CNC(=O)C2(C)CCN2C(=O)Cc2ccc(-c3ccccc3)cc2)cc1 (stereo not drawn)	i	/	i	/	/
O=C(NCc1cccc(Br)c1)c1ccc(-n2cnc3cccnc32)cc1	i	/	i	/	/
